Measurements taken from PubChem BioAssay (NCI).
This is part of a sample that, as a whole, favours compounds with a hit. Of some 79,000 tested, about 15% had one in any assay. Unmarked numbers belong to inactive results. Activity calls are given as the source filed them. No stated cut-off is given here; in the data, active means growth inhibition above about 70%; inactive means the rest.

experiment: NCI Yeast Anticancer Drug Screen. Data for the mec2-1 strain (AID 157); conditions: S. cerevisiae mec2-1 strain, at 50.0 µM (retest, dose inferred, filed as 5.0), hits give high values
How it was run: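 Vehicle-treated cultures served as reference for growth inhibition of compound-exposed mec2-1 yeast.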

Row | Structure (SMILES) | growth inhibition
1 | CCOP(=O)(OCC)C(Cc1ccccc1)N=C(c1ccccc1)c1ccccc1 (stereo not drawn) | 4%
2 | CCc1ncnc2cc(OCC3CO3)c(OC)cc12 (stereo not drawn) | 92% (active)
3 | CCOC(=O)[C@H]1Nc2ccccc2C2c3ccccc3CC21 (stereo partly drawn) | 20%
4 | O=CNc1ccc2c(c1)C(=O)c1ccccc1-2 | 37%
5 | CCOc1ccc2c(c1)c(CC(=O)O)cn2C | 3%
6 | OC1CSCCCSCCSCCCSC1 | 5%
7 | N#Cc1c(N)[nH]c2ccc(Sc3ccccc3)cc12 | -6%
8 | Cc1ccc(-c2ccc(Nc3c4ccccc4nc4ccccc34)cc2)cn1 | 98% (active)
9 | c1ccc2c(c1)NC(NC1Nc3ccccc3N1)N2 | 16%
10 | OC(COc1cccc2ccccc12)CN1CCOCC1 (stereo not drawn) | 46%
11 | CCC/C(Cl)=N\OC(=O)Nc1ccc(Br)cc1 | 99% (active)
12 | COc1ccc(/C=C2\SC(=S)N(/C=C/c3nc4ccccc4[nH]c3=O)C2=O)cc1OC | 45%
13 | O=C(NNc1ccnc2cc(Cl)ccc12)/C(=C\c1ccccc1Cl)NC(=O)c1ccccc1 | -30%
14 | CSC1=NNC(SC)=NN1 | 41%
15 | Cc1c(C2=C(Br)C(=O)N(C)C2=O)c(=O)n(C)c(=O)n1C | 20%
16 | NCCNc1ccc(NCCN)c2c1C(=O)c1c(O)ccc(O)c1C2=O | 84% (active)
17 | Cn1c(=O)c(-c2ccccc2)c(N=[N+]=[N-])c2ccccc21 | 92% (active)
18 | CCCCCCCCCCCCCCCCCCOCC(O)COP(=O)(O)OCC1OC(n2cc(F)c(=O)[nH]c2=O)CC1O (stereo not drawn) | 99% (active)
